The values below come from PubChem BioAssay AID1490 (National Center for Advancing Translational Sciences (NCATS), 2009).

Several values for one entry are separate records, joined by “and”; a condition that tells them apart may be missing. Equal values may be shown once. Among all 310,000 compounds or so, about 11,000 (3.5%) were called active. Roughly 4% stayed inconclusive and do not appear here. Many of the other results were omitted from the sample, so actives are more common in it than they were. Unmarked numbers belong to inactive results. Calls follow the shape of the dose curve; as a rule, active = well fitted inhibition curve with a large enough effect; inconclusive = small, poorly fitted or top-dose-only effect, or another doubt; inactive = no such curve, though single readings can be large or run the other way.
Potency is read from the fitted curve at half-maximal effect.

This assay deals with 4'-phosphopantetheinyl transferase ffp (Bacillus subtilis) (UniProt Q9F4F7). Nature of the assay: qHTS Assay for Inhibitors of Bacillus subtilis Sfp phosphopantetheinyl transferase (PPTase).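 Also: the enzyme is Sfp with the accession as filed and its product quenches rhodamine fluorescence.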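 As to largest response in the series, negative = inhibition: 0% = enzyme reaction without inhibitor and -100% = no enzyme wells.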 The settings on record: Biochemical Sfp PPTase activity. The essentials: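 Buffer: 50 mM Hepes-Na pH 7.6, 10 mM MgCl2, 0.01% Nonidet P-40, 0.01% BSA. Enzyme 15 nM, pre-exposed to compound 15 min; substrates then added and fluorescence change tracked over 30 min.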
Turning to `Cc1ncsc1CCCl`, the Potency was 79.4 µM (active).

As for `CCOC(=O)C(O)(c1ccc(NC(=O)c2ccco2)c(OC)c1)C(F)(F)F` (configuration not stated), the largest response in the series, negative = inhibition is 3.62%.

Consider `O=c1c2ccccc2nc(-c2ccco2)n1-c1ccc(Br)cn1`, for which the largest response in the series, negative = inhibition is -3.04%. Take `c1ccc(N2CC[C@@]3(CCCNC3)C2)nc1`: the largest response in the series, negative = inhibition was -23.5%.

Turning to `CCC(=O)CC(c1ccc([N+](=O)[O-])cc1)c1c(O)c2ccccc2oc1=O` (configuration not stated), the largest response in the series, negative = inhibition is 6.92%. Same read-out and setting: to `O=c1c2ccccc2nc(/C=C/c2ccc(F)cc2)n1-c1ccccc1O` belongs -2%.

Turning to `c1cncc(CNC2=NCCC2)c1`, the largest response in the series, negative = inhibition is 12.2%.

Turning to `COc1ccc(N2C(=O)/C(=C/c3ccco3)C(=O)NC2=S)cc1`, the Potency was 11.2 µM (active). Consider `COc1ccccc1-c1[se]c2ccccc2c1I`, for which the largest response in the series, negative = inhibition was -3.36%. The same measure, in the same setting: to `CC[N+]1(C)CCCC(OC(=O)C(O)(c2ccccc2)c2ccccc2)C1` (configuration not stated) belongs 15.8% and 11.5%; to `CO[C@H]1[C@@H](O)[C@@H](C)O[C@H](O[C@H]2[C@H](Oc3cccc4c(O)c5c(=O)oc6ccc(C)c7c(=O)oc(c34)c5c67)O[C@H](C)[C@H](O)[C@@H]2O)[C@@H]1O`, -22.5%; to `CN=C(NC#N)NCCSCc1nc[nH]c1C`, 5.33% and -12.8% and 5.86%. With `Cc1nc2ccccn2c1P(=S)(N1CCCCC1)N1CCCCC1`, the Potency was 56.2 µM (active). Turning to `CNC(C)[C@@H](O)c1ccccc1` (some centres not stated), the largest response in the series, negative = inhibition was 20.7%. `O=C1NC(=O)N(c2ccc(F)cc2)C(=O)/C1=C/c1ccc2c(c1)CCCN2Cc1ccccc1`: the Potency was 44.7 µM (active). For the molecule `O=C1NC(=O)N(Cc2ccco2)C(=O)/C1=C\c1cccn1CCOc1ccccc1`, the Potency is 20 µM (active). Consider `CCN1C[C@]2(COC)C(O)C[C@H](OC)[C@@]34C5C[C@]6(O)C(OC)C(O)[C@](OC(C)=O)(C5C6OC(=O)c5ccccc5)C(C(OC)C23)C14` (some centres not stated), for which the largest response in the series, negative = inhibition was 5.25%. Still for that read-out and setting: then `C=CCSSCC=C`, with -26.6%; and `O=C(NC(c1ccc(Cl)cc1)P(=O)(Oc1ccccc1)Oc1ccccc1)OCc1ccccc1` (configuration not stated), with 19.5%; and `Nc1ccc(-c2ccc(N)c(N)c2)cc1N`, with -2.55%. Consider `C=CCN(CC=C)C(=O)Nc1ccc(OCC)cc1`, for which the largest response in the series, negative = inhibition is 0.3%.

`CC[C@]1(O)C(=O)OCc2c1cc1n(c2=O)Cc2cc3ccccc3nc2-1`: the largest response in the series, negative = inhibition was 6.01%. Regarding `N[C@H](C(=O)O)c1cc(=O)[nH]o1`, the largest response in the series, negative = inhibition is 2.79%.

On to `COC1=C[C@]23CCCN2CCc2cc4c(cc2[C@@H]3[C@@H]1O)OCO4`, for which the largest response in the series, negative = inhibition was 1.35%. Regarding `N#Cc1c(Cl)c(Cl)c(Cl)c(C#N)c1Cl`, the largest response in the series, negative = inhibition is -8.59%. Same read-out and setting: then `COc1ccc2[nH]cc(CCNCc3ccc(Br)cc3)c2c1`, with -23.1%. The same measure, in the same setting: then `CC(c1ccccc1)(c1ccccc1)c1ccncc1`, with 5%. As for `c1ccc(CN2CC[C@@]3(CCCNC3)C2)cc1`, the largest response in the series, negative = inhibition was 1.98%. In the case of `NC[C@H](O)c1ccc(O)cc1`, the largest response in the series, negative = inhibition is 5.47%. Still for that read-out and setting: then `COc1cc(-n2c(=S)[nH]c3ccc(C)cc3c2=O)c(Cl)cc1Cl`, with 4.46%; and `C1CC[C@H]([C@@]23C[C@H](C[C@H]4CCCN[C@H]42)[C@@H]2CCCCN2C3)NC1`, with 15.7%. As for `O=P1(Oc2ccccc2)CC(O)C(O)C(COCc2ccccc2)O1` (configuration not stated), the largest response in the series, negative = inhibition is -2.12%. `CC[C@@H]1CN2CC[C@@H]1C[C@H]2[C@H](O)c1ccnc2ccc(OC)cc12`: the largest response in the series, negative = inhibition is 6.78%. On the same count and under the same terms, then `O=c1[nH]c(=O)n(-c2ccccc2)c(O)c1C=NC12CN3CN(CN(C3)C1)C2`, with -28%. `O=C1NC(=O)C(C/C=C/c2ccccc2)C(=O)N1`: the Potency is 70.8 µM (active). For the molecule `C[N+]12CN3CN(CN(C3)C1)C2`, the largest response in the series, negative = inhibition was 12.8%. Regarding `CC(Cc1cccs1)NCc1ccc(Cl)cc1` (configuration not stated), the largest response in the series, negative = inhibition was 26%. `Clc1ccc([C@@H]2C[C@H]3CC[C@@H]2N3)cn1`: the largest response in the series, negative = inhibition was 9.37%.

Consider `Cc1ccnc(-n2c(C)cc(/C=C3\C(=O)NC(=S)N(C)C3=O)c2C)c1`, for which the Potency is 25.1 µM (active).

With `O=C(O)C1CSC(c2cccnc2)N1` (configuration not stated), the Potency was 56.2 µM (active). Regarding `CC(C)(O)c1[se]c2ccccc2c1I`, the largest response in the series, negative = inhibition is -14.3%.

Turning to `CC(C)CN1CCN(Cc2ccccc2C(F)(F)F)CC1CCO` (configuration not stated), the largest response in the series, negative = inhibition was 6.48%.

Take `C[C@]12CC[C@H](O)C[C@@H]1CC[C@H]1[C@H]2CC[C@]2(C)C(=O)CC[C@@H]12`: the largest response in the series, negative = inhibition is -1.51% and 34.7% and 1.49%. Same read-out and setting: to `CCOP(=O)(OCC)C(O)c1ccc(OC)cc1OC` (configuration not stated) belongs 9.04%; to `O=C(N/N=C/c1c(O)n(C2CC2)c(=S)[nH]c1=O)c1ccccc1Cl`, 9.37%.

`O=C(Nc1cccc2ccccc12)N1CCC2(CC1)OCCO2`: the largest response in the series, negative = inhibition is 0.463%. In the case of `BrC1C(Br)C(Br)C(Br)C(Br)C1Br` (configuration not stated), the Potency was 79.4 µM (active).

Consider `COc1ccc(C2CC(c3cccs3)=NN2c2nc(C)c(C(C)=O)s2)cc1OC` (configuration not stated), for which the Potency is 39.8 µM (active). Consider `c1cc2c(cc1CCNC1CCCCCC1)OCO2`, for which the largest response in the series, negative = inhibition is -0.383%. Consider `CN(C)C[C@H]1CCCC[C@]1(O)c1cccc(O)c1`, for which the largest response in the series, negative = inhibition is 5.94%. Same read-out and setting: then `O=C1NC(=O)C(CCc2ccccn2)(Cc2cccc(Cl)c2Cl)C(=O)N1c1ccc(Br)cc1` (configuration not stated), with 4.65%. For the molecule `CN(C)C(=O)Oc1cc(OC(=O)N(C)C)cc(C(O)CNC(C)(C)C)c1` (configuration not stated), the largest response in the series, negative = inhibition is 2.1%. Regarding `Cc1noc(C)c1CSc1nc2cc(S(=O)(=O)N3CCOCC3)ccc2o1`, the Potency was 20 µM (active).

Take `CC1CCCCN1Cc1cccnc1` (configuration not stated): the largest response in the series, negative = inhibition was -23.2%. On to `CC12CN3CC(C)(CN(C1)C3c1cccs1)C2` (configuration not stated), for which the largest response in the series, negative = inhibition is 10.2%. On to `CC(=C1C(=O)c2ccccc2C1=O)N1CCN(CCN=Cc2c(O)n(C)c(=O)n(C)c2=O)CC1`, for which the largest response in the series, negative = inhibition is 10.2%. For `Cc1ccc(N(C)C(=O)Oc2cccc3ccc(C)nc23)cc1`, the largest response in the series, negative = inhibition was 4.73%. Take `CC[N+](C)(CC)CCC[n+]1c(-c2ccccc2)c2cc(N)ccc2c2ccc(N)cc21`: the Potency is 28.2 µM (active) and 50.1 µM (active).

For the molecule `COc1ccc(C2N3CC(C)(C)CN23)cc1` (configuration not stated), the largest response in the series, negative = inhibition is 0.855%. For `CO[C@@H]1C[C@@H](C[C@H]2CC[C@H](C)[C@@H]([C@@H](C)C(=O)O)O2)O[C@]2(O[C@](C)([C@H]3CC[C@@](C)(C4OC([C@H]5O[C@@](O)(CO)[C@H](C)C[C@@H]5C)C[C@@H]4C)O3)C[C@H]2C)[C@@H]1C` (some centres not stated), the largest response in the series, negative = inhibition is 23.4%. On to `CCC1(c2ccccc2)C(=O)NC(=O)N(C)C1=O` (configuration not stated), for which the largest response in the series, negative = inhibition was 9.18%. As for `Cc1ccc(-n2c(C)cc(/C=C3\C(=O)NC(=O)N(C)C3=O)c2C)cc1C`, the largest response in the series, negative = inhibition was -19.1%. The same measure, in the same setting: then `CN(C)C(=O)NC(O)C(Cl)(Cl)Cl` (configuration not stated), with 0.838%; and `COc1ccccc1N1CCN(C(CNC(=O)Oc2ccccc2)c2cccnc2)CC1` (configuration not stated), with 2.8%.

`CC(=NC1CCN(Cc2ccccc2)CC1)c1c(O)n(C)c(=O)n(C)c1=O`: the largest response in the series, negative = inhibition is 8.13%. Still for that read-out and setting: to `COc1ccc(CCn2c(O)c(C=NC3CC3)c(=O)[nH]c2=O)cc1OC` belongs 12.3%. For the molecule `CC(C)c1ccc(O)c(CN2CCN(c3ccccc3)CC2)c1`, the largest response in the series, negative = inhibition was 7.52%.

For the molecule `CC(=O)c1c(O)c(C)c(O)c(Cc2c(O)c3c(c(C(=O)/C=C\c4ccccc4)c2O)OC(C)(C)C=C3)c1O`, the largest response in the series, negative = inhibition was -29.6%.

For the molecule `CCNC[C@H](O)c1cccc(O)c1`, the largest response in the series, negative = inhibition was 18.1%. On the same count and under the same terms, to `COc1ccccc1N=Nc1c(O)[nH]c(=S)[nH]c1=O` belongs -20.4%.

With `N[C@H](Cc1o[nH]c(=O)c1Cl)C(=O)O`, the Potency is 79.4 µM (active).

Turning to `C[C@]12O[C@H](C[C@@]1(O)C(=O)O)n1c3ccccc3c3c4c(c5c6ccccc6n2c5c31)CNC4=O`, the largest response in the series, negative = inhibition is -2.27%. On to `Cc1cccc(-n2c(C)nc3cc(C(=O)N4CCC5(CC4)OCCO5)ccc32)c1`, for which the largest response in the series, negative = inhibition is 8.78%. `CN(C)C1C(=O)C(C(N)=O)=C(O)[C@@]2(O)C(=O)C3=C(O)c4c(O)cccc4[C@@](C)(O)C3C[C@@H]12` (some centres not stated): the largest response in the series, negative = inhibition is -32.6%. On to `Fc1ccc(C(OCCN2CCN(C/C=C\c3ccccc3)CC2)c2ccc(F)cc2)cc1`, for which the Potency is 89.1 µM (active). On the same count and under the same terms, to `CN1CCC(N(C)Cc2cccnc2)CC1` belongs 89.1 µM (active). Consider `CC(C)(C)c1ccc(OC(=O)N2CCCCC2)cc1`, for which the largest response in the series, negative = inhibition was -1.08%. On the same count and under the same terms, then `COc1cccc(-c2nc3ccc(N4CCN(C)CC4)cc3[nH]2)c1`, with -7.35%; and `CN(C)C(=O)Oc1cc(=O)n2c3c(cccc13)CCC2`, with 10.3%.

As for `COc1cc(Cn2c(N)c(C(=O)NCc3ccco3)c3nc4ccccc4nc32)cc(OC)c1OC`, the Potency is 56.2 µM (active).

Consider `C[C@@H]1C[C@@H]2O[C@H]2/C=C\C=C\C(=O)Cc2c(Cl)c(O)cc(O)c2C(=O)O1`, for which the Potency is 15.8 µM (active). For `CN(C)P(=S)(Nc1ccccc1)C(Cl)(Cl)Cl` (configuration not stated), the largest response in the series, negative = inhibition was 10.7%. Take `COc1cccc(N2C(=O)NC(=O)/C(=C\c3ccc([N+](=O)[O-])s3)C2=O)c1`: the Potency is 31.6 µM (active). Take `COc1ccc(C2Oc3c(I)c(OC)cc(OC)c3CC2O)cc1OC` (configuration not stated): the largest response in the series, negative = inhibition was -16.3%. Take `Cc1ccc(S(=O)(=O)N(C)c2ccc(C(=O)NCC3(N(C)C)CCCCC3)cc2)cc1`: the largest response in the series, negative = inhibition is 13.3%. `c1csc(CN2CC3(CCNCC3)C2)n1`: the largest response in the series, negative = inhibition is 12.2%. Take `COc1ccc(CNCCc2ccc3c(c2)OCO3)c(OC)c1OC`: the largest response in the series, negative = inhibition was -17.5%.
